# Bioassay records as filed in PubChem BioAssay.
# A selection: hits, their analogues and other compounds. The true share with any hit is near 3.1%.
# Tau fluor cs – counter-screen for tau fibril formation inhibitors | Potency, µM (top dose mostly 57.7 µM), for the others: at the top dose activity change, negative = decrease | tau K18 P301L Alexa594 fluorescence, heparin fibrillization | actives 0.93% (n = 280,000); further: nearly all actives have a fitted effect of over 55% in size
#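 Human tau K18 P301L (15 uM unlabeled, 0.24 uM Alexa 594-labeled) in 100 mM sodium acetate pH 7 with 20 uM heparin, 6 hr at 37 C. ThT 30 uM added, 1 hr ambient; Alexa 594 FP and total fluorescence read at 555/632 nm.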
# TexasRed fluor – alters Texas Red total fluorescence, flagging assay interference; TRb/SRC2 Texas Red total fluorescence interference; Potency, µM (top dose mostly 106 µM), for the others: at the highest dose fluorescence change, negative = quenching; actives 0.29% (n = 280,000); active means well fitted curve in either direction with a large enough effect; inconclusive means small, poorly fitted or top-dose-only effect
#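 Human TRb ligand-binding domain at 0.6 uM with 20 nM Texas Red SRC2 peptide in Tris buffer containing 1 uM T3 and 5% DMSO, incubated with compound 5 h at ambient temperature. Total fluorescence (555/632 nm) calculated as parallel + 2 × perpendicular.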
# Tau fibril FP – tau fibrillization inhibition (FP); P10636; K18 P301L tau heparin fibrillization, Alexa594 FP, 6 h; Potency, µM (series often up to 57.7 µM), inactives show at the highest dose activity, negative = inhibition, usual class: inhibitors; actives 0.39% (n = 280,000); further: nearly all actives have a fitted effect of over 55% in size
#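 Heparin (20 uM) drove fibril formation of recombinant tau K18 P301L, 15 uM unlabeled with 0.24 uM Alexa 594 label, for 6 hr at 37 C in 100 mM sodium acetate pH 7. Fluorescence polarization (555/632 nm) read 1 hr after 30 uM ThT.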
# TRb SRC2 PPI – inhibitors of human thyroid hormone receptor beta-SRC2 interaction; P10828; TRbeta-SRC2 peptide binding, fluorescence polarization; receptor liganded with 1 µM T3; Potency, µM (series often up to 106 µM), for inactives: top-dose activity change, negative = inhibition, most hits filed as inhibitors; actives 0.065% (n = 280,000); AID 1469;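 further: plate controls were bound peptide for no effect and peptide without receptor for full effect; nearly all actives have a fitted effect of over 50% in size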
# Target sequence (P10828 whole entry, looked up): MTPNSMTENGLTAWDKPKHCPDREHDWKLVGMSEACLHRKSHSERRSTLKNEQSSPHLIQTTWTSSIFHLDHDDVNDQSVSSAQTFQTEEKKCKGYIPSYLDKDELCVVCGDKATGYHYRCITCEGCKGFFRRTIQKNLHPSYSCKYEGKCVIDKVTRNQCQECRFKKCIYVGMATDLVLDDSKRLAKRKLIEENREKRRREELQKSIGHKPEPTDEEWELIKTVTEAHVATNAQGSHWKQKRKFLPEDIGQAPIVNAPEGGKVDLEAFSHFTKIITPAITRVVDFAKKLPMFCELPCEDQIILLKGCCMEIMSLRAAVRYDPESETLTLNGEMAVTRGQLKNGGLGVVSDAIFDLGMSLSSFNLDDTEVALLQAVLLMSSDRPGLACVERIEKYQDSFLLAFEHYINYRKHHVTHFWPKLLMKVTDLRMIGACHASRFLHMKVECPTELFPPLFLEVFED
#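 Decrease in fluorescence polarization of 20 nM Texas Red SRC2 coactivator peptide flagged inhibition of its binding to 0.6 uM TRb LBD; 1 uM T3 included, incubation 5 hr, ex 555/em 632 nm.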
# Tau ThT inhib – tau fibrillization inhibition (ThT binding); P10636; recombinant tau K18 P301L (four-repeat tau fragment), heparin-induced fibrillization, ThT fluorescence; Potency, µM (series often up to 57.4 µM), inactives show top-dose activity, negative = inhibition, most hits filed as inhibitors; actives 2.1% (n = 270,000); further: nearly all actives have a fitted effect of over 55% in size
#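 Aggregation was driven by heparin (20 uM final) acting on recombinant tau […] bearing P301L in 100 mM sodium acetate pH 7; fibrils were detected with Thioflavin T.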
# Numbers without * were called inactive; ? = inconclusive; . = not tested or not shown; ! = a repeat was not active; [ ] = remark or other dose. Unless noted, the call rests on the fitted dose curve; in most records, active means well fitted curve in the direction sought with a large enough effect; inconclusive means small, poorly fitted or top-dose-only effect, or another doubt; inactive means no such curve, though single readings can be large; an effect the other way counts as inactive or inconclusive. Unless noted, on the % scale 0 is the no-effect control and ±100 the full control effect; potency means the concentration at half of the fitted maximal effect.
SMILES,Tau fluor cs,TexasRed fluor,Tau fibril FP,TRb SRC2 PPI,Tau ThT inhib
CC(=O)OC1CC(OC(C)=O)[C@]2(C)C(CC(OC(C)=O)[C@]3(C)C2CC[C@@]2(C)C(c4ccoc4)C[C@H]4O[C@]432)C1(C)C (some centres undefined),-13%,-3%,-7%,-7%,-2%
Cc1ccccc1C(=O)Nc1cccc(OC(C)C)c1,.,-3%[201 µM],.,-5%[201 µM],.
CC(C)Oc1ccc(C2C(C#N)=C(N)Oc3c2c(=O)oc2ccccc32)cc1 (centres undefined),?,-7%,?,-3%,-11%
O=C1NC(=O)C(=Cc2ccc(-c3ccccc3[N+](=O)[O-])o2)C(=O)N1,-7%,-7%,1%,4%,.
ClCc1ccccc1Cl,.,-1%[201 µM],.,2%[201 µM],.
Oc1cc(O)c2c(c1)OC(c1cc(O)c(O)c(O)c1)C(O)C2 (centres undefined),?,-12%,?,1%,25µM*
C=CCc1cc(C=C2C(=O)N(C)C(=O)N(C)C2=O)cc(OCC)c1OCc1ccccc1,-14%,1%,?,-11%,25µM*
CN(C)c1nc(=O)n(C2CCCCC2)c(=O)n1C,.,-2%[201 µM],.,-2%[201 µM],.
COC[C@H]1OC(=O)c2coc3c2[C@@]1(C)C1=C(C3=O)C2CCC(=O)[C@@]2(C)C[C@H]1OC(C)=O (some centres undefined),?,45µM*![fluorescent],?,35µM*,18µM*!
O=c1[nH]c(=O)n(CCC2=CCCCC2)c(O)c1/C=N/Nc1cccc2ccccc12,?,11%,?,10%,18µM*
CCCCC(CC)C(=O)Cl (centres undefined),.,-4%[201 µM],.,-1%[201 µM],.
O=C1NC(=O)C(=Cc2ccc(-c3cc(Cl)ccc3[N+](=O)[O-])o2)C(=O)N1,-26%,-3%,-4%,5%,7.9µM*
O=c1[nH]c(=S)n(C2CC2)c(O)c1/C=N/Nc1cccc2ccccc12,?,-1%,?,-1%,11µM*
CCCOCC(=Nc1ccc(Cl)cc1C(F)(F)F)n1ccnc1,.,?,.,-11%[201 µM],.
N#CSCC(=O)N1c2ccccc2CCc2ccccc21,-19%,-2%,?,1%,14µM*
CN1COCN(Cc2cnc(Cl)s2)/C1=N\[N+](=O)[O-],.,3%[201 µM],.,-1%[201 µM],.
O=c1[nH]c(=S)[nH]c(O)c1N=Nc1ccc2c(c1)OCO2,-11%,-1%,8%,7%,4µM*
O=c1[nH]c(=S)[nH]c(O)c1N=Nc1ccc2c(c1)OCCO2,-18%,-6%,-13%,-1%,2.2µM*
COc1cc(OC)nc(NC(=O)NS(=O)(=O)c2ncccc2C(F)(F)F)n1,.,-1%[201 µM],.,8%[201 µM],.
COC(=O)[C@@H]1[C@@H](C(=O)OC)C2(c3ccccc3-c3ccccc32)N(c2ccc(Cl)cc2)N1C#N,-15%,-4%,?,-9%,25µM*
CC(C)c1cc2c(c(O)c1O)[C@]1(C(=O)O)CCCC(C)(C)C1CC2 (some centres undefined),?,-2%,?,3%,28µM*
CN(C)[C@@H]1C(=O)C(C(N)=O)=C(O)[C@]2(O)C(=O)C3=C(O)c4c(O)cccc4[C@@](C)(O)[C@H]3[C@H](O)[C@@H]12,.,-8%[53 µM],.,-8%[53 µM],.
ClC1=C(Cl)C(Cl)=C(Cl)C1=C/C=C/c1ccccc1,14µM*[quencher],-19%,?,8%,11µM*
CC1(C)CON(Cc2ccccc2Cl)C1=O,.,-15%[201 µM],.,-8%[201 µM],.
CC(C)[C@@]1(NC(=O)[C@@H]2C[C@H]3c4cccc5[nH]cc(c45)C[C@@H]3N(C)C2)O[C@]2(O)[C@H]3CCCN3C(=O)[C@H](Cc3ccccc3)N2C1=O,.,-15%[53 µM],.,-2%[53 µM],.
N#CC1=C(N)Oc2c(c(=O)oc3ccccc23)C1c1ccc([N+](=O)[O-])o1 (centres undefined),-27%,4%,?,0%,10µM*
CC[C@]1(O)CC(O[C@@H]2CC(N(C)C)C(O)C(C)O2)c2c(cc3c(c2O)C(=O)c2c(O)cccc2C3=O)C1C(=O)OC (some centres undefined),?,6%,4%,-12%,8.9µM*
